Test results published in PubChem BioAssay (NCATS).
Inconclusive results are not listed. Values without a mark were called inactive. Active and inactive are the calls of the source. The call rests on the fitted dose curve; in most records, active means well fitted curve in the direction sought with a large enough effect; inconclusive means small, poorly fitted or top-dose-only effect, or another doubt; inactive means no such curve, though single readings can be large; an effect the other way counts as inactive or inconclusive. Non-standard residues stand in square brackets, D forms with d. Residues, ends and D or L forms follow the SMILES beside them. *: point of attachment. Sta = CC(C)C[C@H](N)[C@@H](O)CC(=O)O; Isovaleryl = CC(C)CC(=O)*

Tested on: not listed separately
Assay: Primary qHTS for inhibitors of La Crosse Virus (LACV) - induced cell death in SH-SY5Y cells (AID 1508616); further: potency means the concentration at half of the fitted maximal effect;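 on activity change: top concentration of the series differs between compounds; 0% = infected DMSO wells and 100% = uninfected DMSO wells; higher means more rescue of cells from virus-induced death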
Conditions: SH-SY5Y LACV cytopathicity rescue, ATP luminescence, 6 d; series mostly up to 4.29 µM; activity change: at the top concentration
Outline: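 Screening measures cell viability in LACV-infected SH-SY5Y cultures. Compound was added before virus (0.01 MOI), and ATP was detected by luminescence 6 days later.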

Row | SMILES | activity change | Potency
1 | Cc1cc(=O)oc2cc(O)ccc12 | 41.1% | –
2 | Cc1cc2cc3c(C)cc(=O)oc3c(C)c2o1 | 10.7% | –
3 | CCOC(=O)C(C)Oc1cccc2c(=O)n(CC(=O)Nc3ccc4c(c3)OCCO4)ccc12 (stereo unspecified) | 6.76% [at 9.63 µM] | –
4 | Nc1ccn([C@@H]2O[C@H](CO)[C@@H](O)C2O)c(=O)n1 (stereo partly specified) | – | 316 nM (active)
5 | CC(C)C[C@H](NC(=O)[C@H](Cc1ccccc1)NC(=O)c1cnccn1)B(O)O | -96.1% | –
6 | COc1ccccc1N1CCN(CCN(C(=O)C2CCCCC2)c2ccccn2)CC1 | 28% [at 9.63 µM] | –
7 | CCC1=C(C)CN(C(=O)NCCc2ccc(S(=O)(=O)NC(=O)NC3CCC(C)CC3)cc2)C1=O (stereo unspecified) | 1.32% | –
8 | COc1cc2c(cc1OC)C1CC(=O)C(CC(C)C)CN1CC2 (stereo unspecified) | -0.491% [at 9.63 µM] | –
9 | Oc1ccc(-c2nc(-c3ccc(F)cc3)c(-c3ccncc3)[nH]2)cc1 | -15.7% [at 9.63 µM] | –
10 | CC(C)[C@H](N)C(=O)OCCOCn1cnc2c(=O)[nH]c(N)nc21 | 12.9% | –
11 | CC(S)C(=O)NCC(=O)O (stereo unspecified) | -5.45% | –
12 | O=C(NOCC1CC1)c1ccc(F)c(F)c1Nc1ccc(I)cc1Cl | -18.8% | –
13 | N[C@@H](Cc1cc(I)c(Oc2cc(I)c(O)c(I)c2)c(I)c1)C(=O)O | -12.5% | –
14 | Cc1ccc(C)c(OCCCC(C)(C)C(=O)O)c1 | -4.93% | –
15 | Cc1cc(O)c2c(c1)C(=O)c1cc(O)cc(O)c1C2=O | -2.49% [at 9.63 µM] | –
16 | CCc1nc(N)nc(N)c1-c1ccc(Cl)cc1 | 14.3% | –
17 | Cc1ncc([N+](=O)[O-])n1CC(C)O (stereo unspecified) | -1.38% | –
18 | CC(=O)O[C@H]1C(=O)[C@@]2(C)C([C@H](OC(=O)c3ccccc3)[C@]3(O)C[C@H](OC(=O)[C@H](O)[C@@H](NC(=O)c4ccccc4)c4ccccc4)C(C)=C1C3(C)C)[C@]1(OC(C)=O)CO[C@@H]1C[C@@H]2O (stereo partly specified) | -72.8% [at 9.63 µM] | –
19 | O=C1c2c(O)cc(O)cc2OC(c2ccc(O)c(O)c2)C1O (stereo unspecified) | 40.4% [at 9.63 µM] | –
20 | CCC(C)(Oc1ccc(C2(c3ccc(OC(C)(CC)C(=O)O)cc3)CCCCC2)cc1)C(=O)O (stereo unspecified) | 6.54% | –
21 | O=c1c(O)c(-c2ccc(O)cc2O)oc2cc(O)cc(O)c12 | 1.76% [at 9.63 µM] | –
22 | Cc1cc2c(s1)Nc1ccccc1N=C2N1CCN(C)CC1 | 7.15% | –

Molecular target: Calcium and integrin-binding protein 1 (Homo sapiens) (UniProt Q99828)
Sequence (Q99828 whole entry, looked up): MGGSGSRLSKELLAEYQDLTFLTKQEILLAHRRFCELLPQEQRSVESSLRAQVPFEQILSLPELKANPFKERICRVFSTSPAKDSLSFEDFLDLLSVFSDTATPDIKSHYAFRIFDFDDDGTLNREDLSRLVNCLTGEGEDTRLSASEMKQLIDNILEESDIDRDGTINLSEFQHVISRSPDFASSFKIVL
Assay: Validation qHTS for Identification of Calcium Integrin Binding protein 1 (CIB1) Competitor (AID 1508618); further: on the % scale 0 is the no-effect control and ±100 the full control effect
Conditions: CIB1-GST / FITC-alphaIIb peptide fluorescence polarization; series mostly up to 114 µM; activity change, negative = inhibition: at the top concentration
Outline: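 Displacement of FITC-alphaIIb peptide (100 nM) from CIB1-GST (1 uM) is monitored by polarization in quantitative HTS format; buffer carries 5 mM CaCl2 and 125 mM NaCl at pH 7.4, incubations are at room temperature.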

Row | SMILES | activity change, negative = inhibition [%]
23 | CCOC(=O)C(C)Oc1cccc2c(=O)n(CC(=O)Nc3ccc4c(c3)OCCO4)ccc12 (stereo unspecified) | 18.7
24 | Nc1nc(N)c(N=O)c(OCC2CCCCC2)n1 | -7.09
25 | O=c1c(O)c(-c2cc(O)c(O)c(O)c2)oc2cc(O)cc(O)c12 | -12.1
26 | COc1ccccc1N1CCN(CCN(C(=O)C2CCCCC2)c2ccccn2)CC1 | 8.45
27 | COc1cc2c(cc1OC)C1CC(=O)C(CC(C)C)CN1CC2 (stereo unspecified) | 4.87
28 | Oc1ccc(-c2nc(-c3ccc(F)cc3)c(-c3ccncc3)[nH]2)cc1 | -2.1
29 | Nc1nc(OCc2ccccc2)c2[nH]cnc2n1 | -0.0393
30 | CC(=O)N1CCN(c2ccc(OC[C@H]3CO[C@](Cn4ccnc4)(c4ccc(Cl)cc4Cl)O3)cc2)CC1 | -1.64
31 | O=Nc1c(-c2c(O)[nH]c3cc(Br)ccc23)[nH]c2ccccc12 | -1.89
32 | C[C@@H](N)C1CCC(C(=O)Nc2ccncc2)CC1 (stereo partly specified) | 1.79

Molecular target: Calcium and integrin-binding protein 1 (Homo sapiens) (UniProt Q99828)
Assay: Primary qHTS for Identification of Calcium Integrin Binding Protein 1 (CIB1) Competitor (AID 1508620);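 further: GST tagged CIB1 binding a fluorescein labelled alphaIIb integrin peptide tracer; top concentration of the series differs between compounds; on the % scale 0 is the no-effect control and ±100 the full control effect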
Conditions: CIB1-GST / FITC-alphaIIb peptide fluorescence polarization; series mostly up to 57.7 µM; activity change, negative = inhibition: at the top concentration
Outline: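 Fluorescence polarization competition: CIB1-GST (1 uM final) preincubated with compound 15 min at room temperature, then FITC-labeled alphaIIb peptide (100 nM final) added for another 15 min. Polarization read at Ex 480/Em 540.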

Row | SMILES | Potency | activity change, negative = inhibition
33 | Cc1cc(=O)oc2cc(O)ccc12 | inactive | –
34 | Cc1cc2cc3c(C)cc(=O)oc3c(C)c2o1 | inactive | –
35 | CCOC(=O)C(C)Oc1cccc2c(=O)n(CC(=O)Nc3ccc4c(c3)OCCO4)ccc12 (stereo unspecified) | – | -1.63%
36 | Nc1ccn([C@@H]2O[C@H](CO)[C@@H](O)C2O)c(=O)n1 (stereo partly specified) | – | 2.56%
37 | COc1cc(OC)c(C(=O)CCCN2CCCC2)c(OC)c1 | inactive | –
38 | COCCCN1CCC(NC(=O)c2cc(Cl)c(N)c3c2OCC3)CC1 | inactive | –
39 | COc1cc2c(N3CCN(C(=O)Nc4ccc(OC(C)C)cc4)CC3)ncnc2cc1OCCCN1CCCCC1 | inactive | –
40 | CC(C)C[C@H](NC(=O)[C@H](Cc1ccccc1)NC(=O)c1cnccn1)B(O)O | inactive | –
41 | Nc1nc(N)c(N=O)c(OCC2CCCCC2)n1 | – | -0.49%
42 | O=c1c(O)c(-c2cc(O)c(O)c(O)c2)oc2cc(O)cc(O)c12 | – | -19.3%
43 | COc1ccccc1N1CCN(CCN(C(=O)C2CCCCC2)c2ccccn2)CC1 | inactive | –
44 | Nc1cc(C(Cl)=C(Cl)Cl)c(S(N)(=O)=O)cc1S(N)(=O)=O | inactive | –
45 | CCC1=C(C)CN(C(=O)NCCc2ccc(S(=O)(=O)NC(=O)NC3CCC(C)CC3)cc2)C1=O (stereo unspecified) | inactive | –
46 | c1ccc2[nH]c(-c3cscn3)nc2c1 | inactive | –
47 | COc1cc2c(cc1OC)C1CC(=O)C(CC(C)C)CN1CC2 (stereo unspecified) | – | -3.74%
48 | Oc1ccc(-c2nc(-c3ccc(F)cc3)c(-c3ccncc3)[nH]2)cc1 | – | 1.58%
49 | CCN(CC)CCOc1ccc(Cc2ccccc2)cc1 | inactive | –
50 | Nc1nc(OCc2ccccc2)c2[nH]cnc2n1 | – | -7.23%
51 | CC(=O)N1CCN(c2ccc(OC[C@H]3CO[C@](Cn4ccnc4)(c4ccc(Cl)cc4Cl)O3)cc2)CC1 | – | -5.48%
52 | CC(C)[C@H](N)C(=O)OCCOCn1cnc2c(=O)[nH]c(N)nc21 | inactive | –

Row | SMILES | Potency | activity change, negative = inhibition
53 | O=Nc1c(-c2c(O)[nH]c3cc(Br)ccc23)[nH]c2ccccc12 | – | -18.4%
54 | C[C@@H](N)C1CCC(C(=O)Nc2ccncc2)CC1 (stereo partly specified) | – | -6.54%
55 | CC(S)C(=O)NCC(=O)O (stereo unspecified) | inactive | –
56 | CCCCN(CCCC)CCC(O)c1cc2c(Cl)cc(Cl)cc2c2cc(C(F)(F)F)ccc12 (stereo unspecified) | inactive | –
57 | O=C(NOCC1CC1)c1ccc(F)c(F)c1Nc1ccc(I)cc1Cl | inactive | –
58 | CC(C)CC(=O)N[C@H](C(=O)N[C@H](C(=O)N[C@@H](CC(C)C)[C@@H](O)CC(=O)N[C@@H](C)C(=O)N[C@@H](CC(C)C)[C@@H](O)CC(=O)O)C(C)C)C(C)C (Isovaleryl-VV[Sta]A[Sta]-OH) | – | 3.42% [at 114 µM]
59 | N[C@@H](Cc1cc(I)c(Oc2cc(I)c(O)c(I)c2)c(I)c1)C(=O)O | inactive | –
60 | Cc1ccc(C)c(OCCCC(C)(C)C(=O)O)c1 | inactive | –
61 | Cc1cc(O)c2c(c1)C(=O)c1cc(O)cc(O)c1C2=O | – | -0.454%
62 | CN(C)c1ccc(O)c2c1C[C@H]1C[C@H]3[C@H](N(C)C)C(=O)C(C(N)=O)=C(O)[C@@]3(O)C(=O)C1=C2O | inactive | –
63 | CCc1nc(N)nc(N)c1-c1ccc(Cl)cc1 | inactive | –
64 | Cc1ncc([N+](=O)[O-])n1CC(C)O (stereo unspecified) | inactive | –
65 | CC(=O)O[C@H]1C(=O)[C@@]2(C)C([C@H](OC(=O)c3ccccc3)[C@]3(O)C[C@H](OC(=O)[C@H](O)[C@@H](NC(=O)c4ccccc4)c4ccccc4)C(C)=C1C3(C)C)[C@]1(OC(C)=O)CO[C@@H]1C[C@@H]2O (stereo partly specified) | inactive | –
66 | O=C1c2c(O)cc(O)cc2OC(c2ccc(O)c(O)c2)C1O (stereo unspecified) | – | -4.28%
67 | CCCCC(CC)COC(=O)C(C#N)=C(c1ccccc1)c1ccccc1 (stereo unspecified) | inactive | –
68 | CC1=C(C)C(=O)C(C(CCCCCC(=O)O)c2ccccc2)=C(C)C1=O (stereo unspecified) | inactive | –
69 | CCC(C)(Oc1ccc(C2(c3ccc(OC(C)(CC)C(=O)O)cc3)CCCCC2)cc1)C(=O)O (stereo unspecified) | inactive | –
70 | O=c1c(O)c(-c2ccc(O)cc2O)oc2cc(O)cc(O)c12 | – | -10.1%
71 | Cc1cc2c(s1)Nc1ccccc1N=C2N1CCN(C)CC1 | inactive | –
